Results filed as inconclusive are left out. A number with no mark means an inactive call. Active and inactive are the calls of the source. Calls come from the whole dose curve; tested in HEK293 reporter line.
Experiment: qHTS for Inhibitors of the Functional Ribonucleoprotein Complex (vRNP) of Lassa (LASV) Arenavirus: LASV Primary Screen - GLuc reporter signal (AID 1347082); note: nearly all actives have a fitted effect of over 60% in size
Details: LASV minigenome vRNP, Gaussia luciferase reporter; series mostly up to 57.5 µM; activity change, negative = inhibition: at the top concentration
% is set by controls: 0 for no effect and ±100 for the full control effect.

SMILES	Potency	activity change, negative = inhibition
Cc1ccc(Cl)c(Nc2ccccc2C(=O)O)c1Cl	inactive	–
O=C(O)c1cc(-c2ccccc2)nc2ccccc12	inactive	–
COc1cc(C(=O)NS(=O)(=O)c2ccccc2C)ccc1Cc1cn(C)c2ccc(NC(=O)OC3CCCC3)cc12	–	3.81%
COc1ccc2[nH]cc(CCNC(C)=O)c2c1	inactive	–
Cc1ccc(C(=O)C(C)CN2CCCCC2)cc1 (stereo not drawn)	–	6.66%
C[C@]12C=CC(=O)C=C1CC[C@@H]1[C@@H]2[C@@H](O)C[C@@]2(C)[C@H]1CC[C@]2(O)C(=O)CO	–	-0.891%
NC(N)=Nc1nc(CSCC/C(N)=N/S(N)(=O)=O)cs1	inactive	–
CC(NN)c1ccccc1 (stereo not drawn)	–	-0.174% [at 24.7 µM]
COCCCN1CCC(NC(=O)c2cc(Cl)c(N)c3c2OCC3)CC1	inactive	–
Nc1ccc(S(=O)(=O)Nc2ccccn2)cc1	inactive	–
NC1CCN(c2cccc(Cl)n2)CC1	inactive	–
CC(C)(C)NCC(O)c1cc(O)cc(O)c1 (stereo not drawn)	inactive	–
CC(=O)N(CC(O)CO)c1c(I)c(C(=O)NCCO)c(I)c(C(=O)NCC(O)CO)c1I (stereo not drawn)	–	-4.79%
C[C@H]1O[C@@H](n2cc(F)c(=O)[nH]c2=O)[C@H](O)[C@@H]1O	–	9.14%
CC(O)CN(CCN(CC(C)O)CC(C)O)CC(C)O (stereo not drawn)	–	-3.71%
CC(CSC(=O)c1ccccc1)C(=O)N1C[C@@H](Sc2ccccc2)C[C@H]1C(=O)O (stereo partly drawn)	–	2.27% [at 24.7 µM]
CC(C)NCC(O)c1cc(O)cc(O)c1 (stereo not drawn)	inactive	–
Cc1ncc(CO)c(CN)c1O	–	0.186%
O=C(O)CN(CCN(CC(=O)O)CC(=O)O)CCN(CC(=O)O)CC(=O)O	inactive	–

SMILES	Potency	activity change, negative = inhibition
C#C[C@]1(O)CC[C@H]2[C@@H]3CCC4=CC(=O)CC[C@@H]4[C@H]3CC[C@@]21CC	–	-3.44%
CCCCCCCCCCOc1cc2c(=O)c(C(=O)OCC)c[nH]c2cc1OCC	–	-8.32% [at 5.82 µM]
CCCCCCCCCCCCCCCCCCO	–	-1.3%
CCO[C@H](Cc1ccc(OCCc2ccc(OS(C)(=O)=O)cc2)cc1)C(=O)O	–	0.229%
Cc1c(N)nc([C@H](CC(N)=O)NC[C@H](N)C(N)=O)nc1C(=O)N[C@H](C(=O)N[C@H](C)[C@@H](O)[C@H](C)C(=O)N[C@H](C(=O)NCCc1nc(-c2nc(C(=O)NCCCCN=C(N)N)cs2)cs1)[C@@H](C)O)[C@@H](O[C@@H]1O[C@@H](CO)[C@@H](O)[C@H](O)[C@@H]1O[C@H]1O[C@H](CO)[C@@H](O)[C@H](OC(N)=O)[C@@H]1O)c1cnc[nH]1	–	4.46%
CCC(Cc1c(I)cc(I)c(N)c1I)C(=O)O (stereo not drawn)	–	-6.71%
C=CCN1CCc2nc(N)sc2CC1	–	-1.61%
O=C(O)c1cc(=O)[nH]c(=O)[nH]1	inactive	–
NS(=O)(=O)c1cc(C2(O)NC(=O)c3ccccc32)ccc1Cl (stereo not drawn)	–	-5.19%
CCCCCN(CCCOC)C(=O)C(CCC(=O)O)NC(=O)c1ccc(Cl)c(Cl)c1 (stereo not drawn)	–	1.49%
CC(C)Cc1ccc(C(C)C(=O)O)cc1 (stereo not drawn)	inactive	–
CCN1CC(CCN2CCOCC2)C(c2ccccc2)(c2ccccc2)C1=O (stereo not drawn)	–	-12.7%
C[C@@H]1CCC[C@H](C)N1	–	-1.18%
C1COC(NC(C2CC2)C2CC2)=N1	inactive	–
O=c1[nH]c(=O)n([C@H]2C[C@H](O)[C@@H](CO)O2)cc1I	–	12.2%
COc1cc(-c2ccc(=O)[nH]n2)ccc1OC(F)F	–	3.15%
COC(=O)c1cc(Cl)c(NC(C)=O)cc1OC	–	4.83%
C/C=C/C=N/NC(=O)c1ccncc1	–	0.812%
O=c1cc[nH]c(=S)[nH]1	–	27.9%

— PubChem BioAssay (NCATS)
